The experiment addresses furin, P09958. Put plainly: furin cleavage Z-score vs untreated control; higher = more cleavage, active = 3.5 or more, inactive = 1 or less, 8 variable residues between constant flanks. In a few lines:
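Furin cleavage was scored on 8-mer peptides joined to a cDNA oligonucleotide and bound to magnetic beads at the N-terminus. Digestion with purified furin (1:10 enzyme:substrate, 0.01 ml, 50 mM HEPES pH 7.5, CaCl2, NaCl) lasted 7.5, 15 or 30 min. Freed DNA was tagged with adapters by PCR, sequenced and counted; the cleavage Z-score is the lowess-adjusted log count versus furin-free reactions, scaled by median absolute deviation.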

This is one part of the list. The true hit rate is not given.

Chain of furin, P09958 (P09958 whole entry): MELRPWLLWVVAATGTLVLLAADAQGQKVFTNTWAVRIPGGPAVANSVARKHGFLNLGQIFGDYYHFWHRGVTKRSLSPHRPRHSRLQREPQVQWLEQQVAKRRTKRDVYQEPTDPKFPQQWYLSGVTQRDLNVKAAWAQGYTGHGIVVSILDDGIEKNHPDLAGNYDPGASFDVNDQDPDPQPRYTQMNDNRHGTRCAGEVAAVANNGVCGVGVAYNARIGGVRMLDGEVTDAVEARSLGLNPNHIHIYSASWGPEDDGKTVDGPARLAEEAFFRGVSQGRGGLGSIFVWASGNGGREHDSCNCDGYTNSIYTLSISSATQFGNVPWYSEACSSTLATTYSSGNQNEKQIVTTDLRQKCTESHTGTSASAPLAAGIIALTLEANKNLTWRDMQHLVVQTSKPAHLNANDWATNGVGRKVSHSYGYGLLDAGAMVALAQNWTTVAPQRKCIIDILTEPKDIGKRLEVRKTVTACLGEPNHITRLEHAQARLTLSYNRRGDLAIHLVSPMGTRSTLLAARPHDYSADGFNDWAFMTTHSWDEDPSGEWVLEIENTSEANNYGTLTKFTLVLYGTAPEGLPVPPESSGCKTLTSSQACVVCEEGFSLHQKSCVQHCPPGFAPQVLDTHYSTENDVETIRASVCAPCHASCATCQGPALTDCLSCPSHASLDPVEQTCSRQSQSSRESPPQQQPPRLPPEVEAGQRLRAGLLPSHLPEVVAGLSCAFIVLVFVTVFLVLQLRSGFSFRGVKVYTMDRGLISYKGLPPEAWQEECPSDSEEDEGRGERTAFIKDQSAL

As to CARAKRNAVLAGNASASA [FS-2545], the “furin cleavage Z-score” value runs as follows: (7.5 min) 6.45 (active); (15 min) 7.8 (active); (30 min) 6.91 (active).

In the case of CASTPCSAVLAGNASASA [HC2550], the “furin cleavage Z-score” value is, setting by setting: (7.5 min) -1.46 (inactive); (15 min) -0.0198 (inactive); (30 min) -0.52 (inactive).

Take CARAKRFASLAGNASASA [FS-2635]: the “furin cleavage Z-score” value (7.5 min) is 4.64 (active), the “furin cleavage Z-score” value (15 min) was 6.47 (active) and the “furin cleavage Z-score” value (30 min) is 8.89 (active).

Consider CARAKRFLRKAGNASASA [FS-1992], for which the “furin cleavage Z-score” value was 4.11 (active) (7.5 min), 4.74 (active) (15 min) and 7.62 (active) (30 min).

For CARAKRFVSIAGNASASA [FS-1993], the “furin cleavage Z-score” value reads like this: (7.5 min) 4.74 (active); (15 min) 4.17 (active); (30 min) 5.92 (active).

In the case of CASTPCSASLAGNASASA [HC2557], the “furin cleavage Z-score” value (7.5 min) is 0.819 (inactive), the “furin cleavage Z-score” value (15 min) is 0.0223 (inactive) and the “furin cleavage Z-score” value (30 min) is 0.939 (inactive).

As for CARAKRVSWDAGNASASA [FS-1681], the “furin cleavage Z-score” value runs as follows: (7.5 min) -0.617 (inactive); (15 min) 0.099 (inactive); (30 min) 0.302 (inactive).

Regarding CATTVRLRAYAGNASASA [HC928], the “furin cleavage Z-score” value reads like this: (7.5 min) 0.53 (inactive); (15 min) 0.398 (inactive); (30 min) -0.429 (inactive).

CAVQAWKSKKAGNASASA [HC1473]: the “furin cleavage Z-score” value (7.5 min) is 0.322 (inactive), the “furin cleavage Z-score” value (15 min) worked out at 1.5 and the “furin cleavage Z-score” value (30 min) was -0.486 (inactive).

Consider CARDVRLVDAAGNASASA [FS-2655], for which the “furin cleavage Z-score” value runs as follows: (7.5 min) -0.899 (inactive); (15 min) -0.757 (inactive); (30 min) 0.398 (inactive).

CARIRRMADAAGNASASA [FS-2339]: the “furin cleavage Z-score” value is, setting by setting: (7.5 min) 8.4 (active); (15 min) 10.5 (active); (30 min) 8.11 (active).

CAREDRDVNDAGNASASA [FS-2393]: the “furin cleavage Z-score” value runs as follows: (7.5 min) -1.02 (inactive); (15 min) -2.7 (inactive); (30 min) 0.632 (inactive).

On to CARMRRYADAAGNASASA [FS-2355], for which the “furin cleavage Z-score” value was 5.77 (active) (7.5 min), 7.7 (active) (15 min) and 6.66 (active) (30 min).

CARSGRSANAAGNASASA [FS-2522]: the “furin cleavage Z-score” value is 1.32 (7.5 min), 0.616 (inactive) (15 min) and 1.79 (30 min).

Turning to CARMMRPVSDAGNASASA [FS-1753], the “furin cleavage Z-score” value by setting is: (7.5 min) -0.43 (inactive); (15 min) 0.272 (inactive); (30 min) -0.677 (inactive).

For the sequence CARIRRMWNDAGNASASA [FS-2955], the “furin cleavage Z-score” value was 3.22 (7.5 min), 2.6 (15 min) and 4.32 (active) (30 min).

Turning to CATDCFRKHPAGNASASA [HC452], the “furin cleavage Z-score” value by setting is: (7.5 min) 0.56 (inactive); (15 min) -0.196 (inactive); (30 min) 1.34.

As to CAYLKGKWVPAGNASASA [HC549], the “furin cleavage Z-score” value by setting is: (7.5 min) 0.545 (inactive); (15 min) -0.258 (inactive); (30 min) -0.41 (inactive).

Take CAMEECSQHPAGNASASA [HC1779]: the “furin cleavage Z-score” value reads like this: (7.5 min) -0.177 (inactive); (15 min) -0.782 (inactive); (30 min) 2.64.

As for CARCVRDCDPAGNASASA [FS-3243], the “furin cleavage Z-score” value was 0.0718 (inactive) (7.5 min), 1.92 (15 min) and 2.77 (30 min).

As for CARCKRGMKKAGNASASA [FS-1818], the “furin cleavage Z-score” value is 0.324 (inactive) (7.5 min), 0.604 (inactive) (15 min) and 3.09 (30 min).

Consider CARCKRTVLDAGNASASA [FS-2482], for which the “furin cleavage Z-score” value runs as follows: (7.5 min) 0.324 (inactive); (15 min) 1.14; (30 min) 3.14.

Take CAEVVTSTGVAGNASASA [HC2236]: the “furin cleavage Z-score” value (7.5 min) is 0.288 (inactive), the “furin cleavage Z-score” value (15 min) is -1.6 (inactive) and the “furin cleavage Z-score” value (30 min) was -0.142 (inactive).

In the case of CARCKRGTGVAGNASASA [FS-2898], the “furin cleavage Z-score” value is 6.24 (active) (7.5 min), 6.78 (active) (15 min) and 5.78 (active) (30 min).

With CARKKRSTGVAGNASASA [FS-2694], the “furin cleavage Z-score” value reads like this: (7.5 min) 8.73 (active); (15 min) 11.5 (active); (30 min) 10.3 (active).

As for CARCRRGFGVAGNASASA [FS-1849], the “furin cleavage Z-score” value by setting is: (7.5 min) 0.0621 (inactive); (15 min) 1.42; (30 min) 1.48.

With CARCKRDCLEAGNASASA [FS-1996], the “furin cleavage Z-score” value (7.5 min) is 9.7 (active), the “furin cleavage Z-score” value (15 min) was 9.34 (active) and the “furin cleavage Z-score” value (30 min) is 8.23 (active).

Consider CARKKRTLRGAGNASASA [FS-2037], for which the “furin cleavage Z-score” value runs as follows: (7.5 min) 5.12 (active); (15 min) 8.31 (active); (30 min) 6.62 (active).

The values are drawn from the supplement of paper PMC3545927.
